Test results as given in PubChem BioAssay AID1159580 (chemical genetic matrix, 2015).
Out of some 5,500 compounds screened, about 2,000 (36%) were called active. Another 18% or so got no clear call; they are omitted. Cut-off read from the data, not from the text of the source: active = normalized growth mostly below about 0.91 (no sharp cut-off); inconclusive = no clear call, values can overlap the other calls; inactive = mostly above about 0.92. The list shows a part of the results.

Assay: chemical genetic growth profiling, strain panel (AID 1159580);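 note: tested at 20 µM; growth read once vehicle control cultures reached saturation at 30 °C; 1 = growth at the plate median or of vehicle wells; lower values mean less growth of the strain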
Conditions: growth OD

Measured: normalized growth

CCCCCCCCCCCCCCCC[N+](C)(C)C
active: S. cerevisiae deletion strains, locus YJR075W, strain HOC1, hits give low values 0.0608 | S. cerevisiae deletion strains, locus YKL009W, strain mrt4, hits give low values 0.126 | S. cerevisiae deletion strains, locus YKL068W, hits give low values 0.057 | S. cerevisiae deletion strains, locus YKL085W, strain MDH1 (second series), hits give low values 0.0537 | S. cerevisiae deletion strains, locus YKL085W, strain MDH1, hits give low values 0.0537 | S. cerevisiae deletion strains, locus YKL160W, strain elf1, hits give low values 0.0583 | S. cerevisiae deletion strains, locus YKL190W, strain CNB1, hits give low values 0.0478 | S. cerevisiae deletion strains, locus YKR001C, strain vps1, hits give low values 0.0609 | S. cerevisiae deletion strains, locus YKR026C, strain gcn3, hits give low values 0.0627 | S. cerevisiae deletion strains, locus YKR091W, strain srl3, hits give low values 0.0569 | S. cerevisiae deletion strains, locus YLL001W, strain dnm1, hits give low values 0.0599 | S. cerevisiae deletion strains, locus YLL026W, hits give low values 0.0546 | S. cerevisiae deletion strains, locus YLL041C, strain sdh2, hits give low values 0.0568 | S. cerevisiae deletion strains, locus YLR027C, strain aat2, hits give low values 0.0555 | S. cerevisiae deletion strains, locus YLR039C, strain RIC1, hits give low values 0.0825 | S. cerevisiae deletion strains, locus YLR058C, strain SHM2, hits give low values 0.0453 | S. cerevisiae deletion strains, locus YLR102C, strain apc9, hits give low values 0.0605 | S. cerevisiae deletion strains, locus YLR113W, strain HOG1, hits give low values 0.113 | S. cerevisiae deletion strains, locus YLR221C, strain rsa3, hits give low values 0.0541 | S. cerevisiae deletion strains, locus YLR258W, strain gsy2, hits give low values 0.0561 | S. cerevisiae deletion strains, locus YLR262C, strain YPT6 (second series), hits give low values 0.0788 | S. cerevisiae deletion strains, locus YLR262C, strain YPT6, hits give low values 0.0977 | S. cerevisiae deletion strains, locus YLR268W, strain sec22, hits give low values 0.0658 | S. cerevisiae deletion strains, locus YLR320W, strain mms22, hits give low values 0.0733 | S. cerevisiae deletion strains, locus YLR330W, strain CHS5, hits give low values 0.0514 | S. cerevisiae deletion strains, locus YLR342W, strain FKS1 (second series), hits give low values 0.0636 | S. cerevisiae deletion strains, locus YLR342W, strain FKS1, hits give low values 0.0598 | S. cerevisiae deletion strains, locus YLR357W, strain rsc2, hits give low values 0.103 | S. cerevisiae deletion strains, locus YLR370C, strain arc18, hits give low values 0.061 | S. cerevisiae deletion strains, locus YLR371W, strain rom2, hits give low values 0.0606 | S. cerevisiae deletion strains, locus YLR384C, strain iki3, hits give low values 0.0599 | S. cerevisiae deletion strains, locus YLR418C, strain cdc73, hits give low values 0.0891 | S. cerevisiae deletion strains, locus YML016C, strain PPZ1, hits give low values 0.0596 | S. cerevisiae deletion strains, locus YML032C, strain rad52, hits give low values 0.0653 | S. cerevisiae deletion strains, locus YML120C, strain ndi1, hits give low values 0.0558 | S. cerevisiae deletion strains, locus YML124C, strain tub3, hits give low values 0.0593 | S. cerevisiae deletion strains, locus YMR058W, strain fet3, hits give low values 0.0569 | S. cerevisiae deletion strains, locus YMR078C, strain ctf18, hits give low values 0.0689 | S. cerevisiae deletion strains, locus YMR125W, strain sto1, hits give low values 0.0643 | S. cerevisiae deletion strains, locus YMR129W, hits give low values 0.0561 | S. cerevisiae deletion strains, locus YMR205C, strain PFK2, hits give low values 0.0755 | S. cerevisiae deletion strains, locus YMR223W, strain ubp8, hits give low values 0.0626 | S. cerevisiae deletion strains, locus YMR231W, strain pep5, hits give low values 0.0651 | S. cerevisiae deletion strains, locus YMR263W, strain SAP30, hits give low values 0.0582 | S. cerevisiae deletion strains, locus YMR307W, strain GAS1, hits give low values 0.119 | S. cerevisiae deletion strains, locus YNL067W, strain RPL9B, hits give low values 0.0498 | S. cerevisiae deletion strains, locus YNL071W, strain lat1, hits give low values 0.0578 | S. cerevisiae deletion strains, locus YNL128W, strain TEP1, hits give low values 0.0627 | S. cerevisiae deletion strains, locus YNL153C, strain GIM3, hits give low values 0.0486 | S. cerevisiae deletion strains, locus YNL183C, strain NPR1, hits give low values -0.00175 | S. cerevisiae deletion strains, locus YNL209W, strain ssb2, hits give low values 0.0612 | S. cerevisiae deletion strains, locus YNL233W, strain BNI4, hits give low values 0.053 | S. cerevisiae deletion strains, locus YNL248C, strain rpa49, hits give low values 0.0567 | S. cerevisiae deletion strains, locus YNL250W, strain rad50, hits give low values 0.0666 | S. cerevisiae deletion strains, locus YNL271C, strain bni1, hits give low values 0.0608 | S. cerevisiae deletion strains, locus YNL298W, strain CLA4, hits give low values 0.0592 | S. cerevisiae deletion strains, locus YNL307C, strain MCK1, hits give low values 0.0664 | S. cerevisiae deletion strains, locus YNL322C, strain KRE1 (second series), hits give low values 0.0599 | S. cerevisiae deletion strains, locus YNL322C, strain KRE1, hits give low values 0.0495 | S. cerevisiae deletion strains, locus YNR049C, strain mso1, hits give low values 0.0575 | S. cerevisiae deletion strains, locus YNR052C, strain pop2, hits give low values 0.0593 | S. cerevisiae deletion strains, locus YOL006C, strain TOP1, hits give low values 0.0794 | S. cerevisiae deletion strains, locus YOL012C, strain htz1 0.179 | S. cerevisiae deletion strains, locus YOL147C, strain pex11, hits give low values 0.0577 | S. cerevisiae deletion strains, locus YOR001W, strain rrp6, hits give low values 0.0595 | S. cerevisiae deletion strains, locus YOR061W, strain CKA2, hits give low values 0.0395 | S. cerevisiae deletion strains, locus YOR069W, strain VPS5, hits give low values 0.0494 | S. cerevisiae deletion strains, locus YOR070C, strain gyp1, hits give low values 0.0582 | S. cerevisiae deletion strains, locus YOR080W, strain dia2, hits give low values 0.0639 | S. cerevisiae deletion strains, locus YOR083W, strain WHI5, hits give low values 0.0574 | S. cerevisiae deletion strains, locus YOR106W, strain vam3, hits give low values 0.0616 | S. cerevisiae deletion strains, locus YOR136W, strain idh2, hits give low values 0.0711 | S. cerevisiae deletion strains, locus YOR144C, strain elg1, hits give low values 0.0571 | S. cerevisiae deletion strains, locus YOR184W, strain ser1, hits give low values 0.0671 | S. cerevisiae deletion strains, locus YOR231W, strain MKK1, hits give low values 0.0937 | S. cerevisiae deletion strains, locus YOR265W, strain rbl2, hits give low values 0.0534 | S. cerevisiae deletion strains, locus YOR270C, strain vph1, hits give low values 0.0651 | S. cerevisiae deletion strains, locus YOR290C, strain snf2, hits give low values 0.0594 | S. cerevisiae deletion strains, locus YOR316C, strain cot1, hits give low values 0.0575 | S. cerevisiae deletion strains, locus YPL051W, strain arl3, hits give low values 0.0558 | S. cerevisiae deletion strains, locus YPL055C, strain LGE1, hits give low values 0.0731 | S. cerevisiae deletion strains, locus YPL078C, strain atp4, hits give low values 0.0629 | S. cerevisiae deletion strains, locus YPL106C, strain sse1, hits give low values 0.0805 | S. cerevisiae deletion strains, locus YPL240C, strain hsp82, hits give low values 0.0545 | S. cerevisiae deletion strains, locus YPL241C, strain CIN2, hits give low values 0.0519 | S. cerevisiae deletion strains, locus YPL256C, strain CLN2, hits give low values 0.107 | S. cerevisiae deletion strains, locus YPR119W, strain clb2, hits give low values 0.0613 | S. cerevisiae deletion strains, locus YPR141C, strain kar3, hits give low values 0.0706 | S. cerevisiae deletion strains, locus YPR163C, strain tif3, hits give low values 0.0686 | S. cerevisiae deletion strains, locus YPR167C, strain met16, hits give low values 0.0617 | S. cerevisiae deletion strains, strain wtn01, hits give low values 0.0595 | S. cerevisiae strains, strain wild type, hits give low values 0.0507
